Our source for the Inhibition values is ChEMBL document CHEMBL4296182, “CO-ADD screening of NIH NCI Diversity Set V”.

Structures are written as SMILES. For part of these data: Potency and affinity values are given separately.

One assay concerns Staphylococcus aureus. Kind of assay: Antibacterial activity against Staphylococcus aureus MRSA ATCC 43300 (CO-ADD:GP_020); MIC in CAMBH media using NBS plates, by Resazurin F(560/590). The assay is classed as functional. The conditions noted are these: Concentration 20 uM, ASSAY_TEST Inhibition of Bacterial Growth, detection method Resazurin, Fluorescence (ex560/em590), MEDIA CAMHB, plate type 384well, CORNING #3640, time 18 hr. Background: Resazurin is reduced to fluorescent resorufin, in cell work by metabolically active cells.

In a further assay the test system is Acinetobacter baumannii. Kind of assay: Antibacterial activity against Acinetobacter baumannii ATCC 19606 (CO-ADD:GN_034); MIC in CAMBH media using NBS plates, by Resazurin F(560/590). In kind it is functional. As to conditions: Concentration 20 uM, ASSAY_TEST Inhibition of Bacterial Growth, detection method Resazurin, Fluorescence (ex560/em590), MEDIA CAMHB, plate type 384well, CORNING #3640, time 18 hr.

The subject of another assay is Escherichia coli. Nature of the assay: Antibacterial activity against Escherichia coli ATCC 25922 (CO-ADD:GN_001); MIC in CAMBH media using NBS plates, by Resazurin F(560/590). As to conditions: Concentration 20 uM, ASSAY_TEST Inhibition of Bacterial Growth, detection method Resazurin, Fluorescence (ex560/em590), MEDIA CAMHB, plate type 384well, CORNING #3640, time 18 hr. In kind it is functional.

The next assay concerns Klebsiella pneumoniae. As to conditions: Concentration 20 uM; ASSAY_TEST Inhibition of Bacterial Growth; detection method Absorption (OD600); MEDIA CAMHB; plate type 384well; NBS; CORNING #3640; time 18 hr.
The test system of the next assay is Candida albicans. The conditions noted are these: 20 µM.
Another assay has as its system Cryptococcus neoformans. As to conditions: Concentration 20 uM; ASSAY_TEST Inhibition of Fungal Growth; detection method Resazurin; Absorption (OD600-OD570); plate type 384well; NBS; CORNING #3640.

Take `CC1=NC2=CC=CC3=NC(C(Cl)(Cl)Cl)=NC(=N1)N23`: the Inhibition (in general, the drop in the measured response relative to a control, in per cent) was -3.19% in the assay on Staphylococcus aureus; 10.22% in the assay with Acinetobacter baumannii; 9.49% with Escherichia coli; 11.94% with Klebsiella pneumoniae; 1.15% in the assay on Candida albicans; -10.05% in the assay on Cryptococcus neoformans.
Consider `CC1=CC2C(C(O)CC3(C)C2CC(C)C32OCOC23COCO3)C2(C)C/C(=C/O)C(=O)C=C12` (stereo not given), for which the Inhibition in the assay on Staphylococcus aureus was 18.36%; in the assay with Acinetobacter baumannii, -11.09%; in the assay with Escherichia coli it was 9.35%; in the assay on Klebsiella pneumoniae it was 4.64%; in the assay with Candida albicans it was 15.1%; in the assay on Cryptococcus neoformans, -16.69%.
In the case of `Cc1ccc(NC(=O)Nc2ccccc2C(N)=O)cc1`, the Inhibition was -6.86% in the assay on Staphylococcus aureus; -15.18% in the assay with Acinetobacter baumannii; 6.22% with Escherichia coli; 4.47% in the assay with Klebsiella pneumoniae; 1.66% with Candida albicans; -13.76% in the assay on Cryptococcus neoformans.
For `CCCCCC(=O)N1CCCCC1`, the Inhibition in the assay on Staphylococcus aureus was 5.23%; in the assay with Acinetobacter baumannii it was -9.77%; in the assay on Escherichia coli, 7.04%; with Klebsiella pneumoniae, 14.07%; in the assay with Candida albicans it was 3.39%; in the assay on Cryptococcus neoformans it was 2.22%.
Turning to `O=c1nc(Nc2cccc(Cl)c2)oc2cc(Cl)oc(=O)c12`, the Inhibition with Staphylococcus aureus is 6.93%; with Acinetobacter baumannii, 3.28%; in the assay with Escherichia coli, 2.7%; in the assay on Klebsiella pneumoniae, 6.71%; in the assay with Candida albicans it was 20.4%; with Cryptococcus neoformans it was -13.47%.
Turning to `CC(=O)OC1C=CCC2C(=O)c3cccc(O)c3C(O)C12` (stereo not given), the Inhibition in the assay with Staphylococcus aureus was -1.42%; in the assay on Acinetobacter baumannii, -10.27%; in the assay on Escherichia coli it was 6.95%; in the assay with Klebsiella pneumoniae it was 7.69%; in the assay on Candida albicans, 6.66%; in the assay with Cryptococcus neoformans, -16.38%.
Consider `CS(=O)(=O)Nc1nc2ccccc2[nH]1`, for which the Inhibition in the assay with Staphylococcus aureus is 10.98%; in the assay with Acinetobacter baumannii it was 4.83%; with Escherichia coli it was -1.14%; in the assay with Klebsiella pneumoniae, 15.79%; in the assay with Candida albicans it was 3.39%; in the assay with Cryptococcus neoformans, -3.84%.
For `C=CCOC(=O)/C=C\C(=O)NC(N)=O`, the Inhibition was 5.08% in the assay with Staphylococcus aureus; -11.84% in the assay on Acinetobacter baumannii; 0.88% with Escherichia coli; 29.86% with Klebsiella pneumoniae; 7.76% in the assay with Candida albicans; 0.75% with Cryptococcus neoformans.
As to `Cc1cc(N2CCOCC2)nc(N2CCOCC2)n1`, the Inhibition was 0.14% in the assay on Staphylococcus aureus; -0.73% with Acinetobacter baumannii; 6.71% with Escherichia coli; 4.64% with Klebsiella pneumoniae; 1.08% in the assay with Candida albicans; -7.95% in the assay on Cryptococcus neoformans.
In the case of `CCOC(=O)CSc1nc2nc(Cl)c(Cl)[nH]c-2n1`, the Inhibition in the assay on Staphylococcus aureus is 22.58%; in the assay on Acinetobacter baumannii, 6.84%; in the assay on Escherichia coli it was -0.86%; in the assay with Klebsiella pneumoniae, 8.77%; with Candida albicans it was 0.89%; in the assay on Cryptococcus neoformans, 3.6%.
For the molecule `OCC1CCCC(n2cnc3c(S)ncnc32)O1` (stereo not given), the Inhibition was 9.66% in the assay with Staphylococcus aureus; 5.96% in the assay with Acinetobacter baumannii; 6.02% in the assay with Escherichia coli; 14.91% with Klebsiella pneumoniae; 14% with Candida albicans; -13.51% with Cryptococcus neoformans.
In the case of `NNC(=O)Cc1cc(O)[nH]n1`, the Inhibition in the assay with Staphylococcus aureus was 0.66%; in the assay with Acinetobacter baumannii it was -1.89%; in the assay with Escherichia coli it was 4.91%; in the assay with Klebsiella pneumoniae, -1.33%; with Candida albicans, 1.93%; with Cryptococcus neoformans it was -9.5%.
Turning to `O=C(O)C1=NN(c2cc(Cl)c(S(=O)(=O)O)cc2Cl)C(=O)C1`, the Inhibition with Staphylococcus aureus was 10.8%; in the assay with Acinetobacter baumannii, 12.97%; in the assay on Escherichia coli it was 19.15%; with Klebsiella pneumoniae, 14.41%; in the assay on Candida albicans, 2.3%; in the assay with Cryptococcus neoformans, -14.45%.
With `Cc1c(Cl)cccc1Nc1ncccc1C(=O)OCC(O)CO` (stereo not given) [CLONIXERIL], the Inhibition with Staphylococcus aureus is 16.87%; with Acinetobacter baumannii it was 6.56%; with Escherichia coli, -0.19%; in the assay with Klebsiella pneumoniae, 9.09%; in the assay on Candida albicans, -1.76%; with Cryptococcus neoformans, -6.15%.
`COc1cc2c(NCCCCCO)ncnc2c(OC)c1OC`: the Inhibition is 13.68% in the assay with Staphylococcus aureus; 10.53% in the assay with Acinetobacter baumannii; 6.4% with Escherichia coli; 13.53% with Klebsiella pneumoniae; 0.91% in the assay with Candida albicans; -4.07% in the assay with Cryptococcus neoformans.
As to `COc1ccc(Cc2nnc(SC)n2-c2ccc(F)cc2)cc1OC`, the Inhibition in the assay on Staphylococcus aureus was 7.78%; with Acinetobacter baumannii, -2.89%; in the assay with Escherichia coli, 10.28%; in the assay with Klebsiella pneumoniae, 14.43%; in the assay with Candida albicans it was 2.19%; in the assay on Cryptococcus neoformans it was -3.12%.
Take `NC(=O)c1cc2c3ccccc3ccn2c1-c1ccccc1`: the Inhibition with Staphylococcus aureus is 8.37%; in the assay on Acinetobacter baumannii it was -5.02%; in the assay with Escherichia coli it was 3.37%; with Klebsiella pneumoniae, 9.25%; in the assay on Candida albicans, 6.45%; with Cryptococcus neoformans, -9.75%.
Turning to `Nc1ncnc2c1ncn2C=C=CCO`, the Inhibition in the assay on Staphylococcus aureus is 13.44%; in the assay on Acinetobacter baumannii it was 8.12%; with Escherichia coli, -2.59%; in the assay with Klebsiella pneumoniae it was 6.59%; in the assay with Candida albicans, 1.58%; in the assay on Cryptococcus neoformans, -2.86%.
Take `CN(C)c1ccc(C(c2ccc(N(C)C)cc2)c2ccc([N+](=O)[O-])cc2)cc1`: the Inhibition was 15.85% in the assay on Staphylococcus aureus; 11.72% in the assay with Acinetobacter baumannii; -1.1% in the assay on Escherichia coli; 17.42% in the assay with Klebsiella pneumoniae; 2.89% in the assay with Candida albicans; -7.55% with Cryptococcus neoformans.
In the case of `O=C1CCCC1C(=O)Nc1ccc2ccccc2c1` (stereo not given), the Inhibition is 9.31% in the assay with Staphylococcus aureus; 10.21% in the assay on Acinetobacter baumannii; -4.09% in the assay with Escherichia coli; 17.7% in the assay on Klebsiella pneumoniae; 10.3% with Candida albicans; -1.69% in the assay with Cryptococcus neoformans.
On to `CC(=O)c1cc2c(cc1C)CCCC2(C)C`, for which the Inhibition in the assay on Staphylococcus aureus is 18.6%; in the assay with Acinetobacter baumannii, -15.87%; with Escherichia coli it was 11.58%; in the assay on Klebsiella pneumoniae it was 0.53%; in the assay on Candida albicans, -0.44%; in the assay with Cryptococcus neoformans, -7.49%.
As to `Cc1cc2nc3ccc(N(C)C)cc3[s+]c2cc1N.[Cl-]` [TOLONIUM CHLORIDE], the Inhibition with Staphylococcus aureus is -5.05%; with Acinetobacter baumannii it was -12.21%; in the assay with Escherichia coli it was 2.47%; with Klebsiella pneumoniae, 19.75%; in the assay on Candida albicans, 1.87%; in the assay on Cryptococcus neoformans, -7.34%.
With `O=C(C=C=Nc1ccccc1)C(=O)N=C=Cc1ccccc1`, the Inhibition is 7.34% in the assay on Staphylococcus aureus; 5.35% with Acinetobacter baumannii; 5.03% with Escherichia coli; 25.39% with Klebsiella pneumoniae; 6.53% in the assay on Candida albicans; 5.95% in the assay with Cryptococcus neoformans.
`Nc1ncnc(N2CCOCC2)n1`: the Inhibition was -3.61% in the assay on Staphylococcus aureus; -4.78% in the assay with Acinetobacter baumannii; -0.51% with Escherichia coli; 0.72% in the assay with Klebsiella pneumoniae; 2.01% in the assay with Candida albicans; -5.84% in the assay on Cryptococcus neoformans.
For `Cc1nnsc1C(=O)NCc1c(F)cccc1Cl`, the Inhibition was -1.87% in the assay on Staphylococcus aureus; -1.01% in the assay with Acinetobacter baumannii; -7.07% with Escherichia coli; 6.44% in the assay with Klebsiella pneumoniae; -0.57% in the assay with Candida albicans; -9.18% in the assay with Cryptococcus neoformans.
